From PubChem
Hits are enriched below; roughly 1.9% of the tested compounds scored in any of these assays.
OPRM1-OPRD1 ag: OPRM1-OPRD1 heterodimerization agonism; P35372+P41143; cells, luminescence; activation, % at 9.3 µM; 340,000 tested, 0.3% active; in the data active means activation above about 18%
Target sequence (P35372 whole entry, looked up): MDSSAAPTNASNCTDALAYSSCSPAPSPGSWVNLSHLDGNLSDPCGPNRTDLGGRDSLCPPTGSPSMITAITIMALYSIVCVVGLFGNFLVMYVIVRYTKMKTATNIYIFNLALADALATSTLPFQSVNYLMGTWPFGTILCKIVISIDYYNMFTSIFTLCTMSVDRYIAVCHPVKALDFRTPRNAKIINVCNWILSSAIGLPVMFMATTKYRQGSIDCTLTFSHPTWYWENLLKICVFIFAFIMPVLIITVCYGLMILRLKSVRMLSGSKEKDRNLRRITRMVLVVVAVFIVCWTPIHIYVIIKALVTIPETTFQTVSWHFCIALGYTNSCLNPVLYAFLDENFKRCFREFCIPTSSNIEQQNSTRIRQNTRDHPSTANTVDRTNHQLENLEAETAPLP
Target sequence (P41143 whole entry, looked up): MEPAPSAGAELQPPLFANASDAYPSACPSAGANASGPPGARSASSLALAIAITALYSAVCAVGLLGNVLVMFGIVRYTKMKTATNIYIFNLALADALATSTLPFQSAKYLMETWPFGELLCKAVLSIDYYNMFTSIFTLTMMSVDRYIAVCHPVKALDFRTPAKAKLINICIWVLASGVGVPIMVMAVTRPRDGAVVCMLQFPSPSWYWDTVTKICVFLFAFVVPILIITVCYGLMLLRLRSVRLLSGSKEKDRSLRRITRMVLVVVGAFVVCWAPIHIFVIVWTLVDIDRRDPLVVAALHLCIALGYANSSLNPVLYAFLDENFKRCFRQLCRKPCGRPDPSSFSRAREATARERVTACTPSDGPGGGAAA
MsrA inhibitor: bovine MsrA inhibition; purified bovine MsrA, absorbance read-out; inhibition, % at 15.5 µM; 360,000 tested, 0.75% active; in the data active means inhibition above about 4.5%
OPRM1-OPRD1 inv: mu-delta opioid heterodimer inverse agonism. 340,000 tested, 0.21% active. cell-based MOR-DOR heterodimer luminescence. inhibition, % at 9.3 µM; in the data active means inhibition above about 22%, passing the limit was not always enough
bovine MsrA act: bovine methionine sulfoxide reductase A activation; purified bovine MsrA, absorbance read-out; activation, % at 10.6 µM; 360,000 tested, 0.3% active; in the data active means activation above about 7.5%
HTR5A ag: counter-screen for OPRM1-OPRD1 agonists: human HTR5A agonism; P47898; HTR5A agonist assay, luminescence, cell-based; activation, % at 9.3 µM; 340,000 tested, 0.61% active; AID 504692; in the data active means activation mostly above about 9.5%, no sharp cut-off; inactive means mostly below about 7.6%
HTR5A inv ctr: HTR5A inverse agonism, opioid heterodimer counter-screen; P47898; HTR5A cell line, luminescence; inhibition, % at 9.3 µM; 340,000 tested, 0.083% active; AID 504634; in the data active means inhibition mostly above about 23%, no sharp cut-off; inactive means mostly below about 18%
Of the large screens only hits and unclear results are named; the others gave an inactive call.

O=C(N[C@@H](Cc1ccccc1)C(=O)N[C@@H](Cc1ccccc1)C(=O)O)OCc1ccccc1	none
c1ccc(C(c2c[nH]c3ccccc23)c2c[nH]c3ccccc23)nc1	HTR5A ag 31.8
CCc1ccc(S(=O)(=O)/N=C2\C=C(Nc3ccc(O)cc3)C(=O)c3ccccc32)cc1	none (no result: MsrA inhibitor)
O=C(CSc1n[nH]c(=O)[nH]c1=O)N/N=C/c1ccccc1O	none
CS(=O)(=O)N1CCN(c2ccc(NC(=O)c3ccc(-c4ccc(Cl)cc4)o3)cc2)CC1	HTR5A ag 11.8
O=C(NC(C(=O)c1ccccc1)N1CCOCC1)c1cccs1 (stereo not given)	HTR5A ag 12.5
CCc1ccccc1NC(=O)Cn1cccc1C1=NC(c2ccccc2)CO1 (stereo not given)	none
CC1CCN(C2(O)C(=O)Nc3ccc([N+](=O)[O-])cc32)CC1 (stereo not given)	MsrA inhibitor 6.6
COC(=O)C1=C(C)N(Cc2ccccc2C(F)(F)F)C(=NCc2ccc3c(c2)OCO3)NC1c1cccc(F)c1 (stereo not given)	none (no result: OPRM1-OPRD1 ag, OPRM1-OPRD1 inv, bovine MsrA act, HTR5A ag, HTR5A inv ctr)
COc1ccc(CNC(=O)[C@@H](Cc2ccccc2)NC(=O)[C@H]2O[C@@H](n3ccc(=O)[nH]c3=O)[C@H](O)[C@@H]2O)cc1	none (no result: OPRM1-OPRD1 ag, OPRM1-OPRD1 inv, bovine MsrA act, HTR5A ag, HTR5A inv ctr)
COc1cccc(-c2nc(CS(=O)(=O)CC(=O)Nc3cc(F)ccc3F)c(C)o2)c1	HTR5A ag 10.7
CCOC(=O)C1C(=O)C=C(C)C(C(=O)OCC)C1c1cccc([N+](=O)[O-])c1 (stereo not given)	MsrA inhibitor 4.6
Clc1ccc(-c2nnnn2-c2ccc(Cl)c(Cl)c2)cc1Cl	MsrA inhibitor 15.6
COc1ccc(-n2c(SCC(=O)NCc3ccco3)nc3sc4c(c3c2=O)CCN(C)C4)cc1	none
O=S1(=O)N[C@@H](Cc2ccccc2)COc2cc(NCCCN3CCOCC3)ccc21	none (no result: OPRM1-OPRD1 ag, OPRM1-OPRD1 inv, bovine MsrA act, HTR5A ag, HTR5A inv ctr)
O=C1C(Nc2ccccc2)=CC(c2ccc(O)cc2)N1c1ccccc1 (stereo not given)	HTR5A ag 12.5
O=C(N[C@H]1C/C=C\C[C@@H](CC(=O)N(CCO)Cc2ccccc2)C(=O)N[C@H](Cc2c[nH]c3ccccc23)COC1=O)OCC1c2ccccc2-c2ccccc21	none
O=C(NCc1ccc(F)cc1)c1noc2c1CCCCC2	HTR5A ag 14.2
O=C1Nc2ccc(Br)cc2C1=Nc1cccnc1	none (no result: OPRM1-OPRD1 ag, OPRM1-OPRD1 inv, HTR5A ag, HTR5A inv ctr)
COc1ccc(CC(=O)N2CCN(C(=O)Cc3ccc(OC)cc3)CC2)cc1	none
Cc1cccn2c(=O)c(/C=C(\C#N)C(N)=O)c(N3CCN(Cc4ccc5c(c4)OCO5)CC3)nc12	HTR5A ag 11.4
COc1ccc(Oc2ncc(CN3CCN(c4ccccc4)CC3)s2)cc1	HTR5A ag 10.5
CCCNC(=O)CS(=O)(=O)Cc1nc(-c2cccc(OC)c2)oc1C	HTR5A ag 13.0
CCOC(=O)C1=C(CN2CCCCCC2)NC(=O)NC1c1ccc2c(c1)OCO2 (stereo not given)	none
CCCc1nnc(NC(=O)CCC(=O)N2CCN(Cc3cc(F)ccc3OC)CC2)s1	none
CCOC(=O)C1(CC2CCCCO2)CCN(Cc2nc3ccccc3nc2C)CC1 (stereo not given)	none (no result: OPRM1-OPRD1 ag, OPRM1-OPRD1 inv, HTR5A ag, HTR5A inv ctr)
COC(=O)c1cc2c(c3c4cc(C)ccc4n(S(=O)(=O)c4ccc(OC)cc4)c13)C(=O)N(Cc1ccc(C(F)(F)F)cc1)C2	none (no result: OPRM1-OPRD1 ag, OPRM1-OPRD1 inv, bovine MsrA act, HTR5A ag, HTR5A inv ctr)
N#Cc1c(N)[nH]c(C(=O)c2ccccc2)c1-c1ccc(Br)cc1	none (no result: OPRM1-OPRD1 ag, OPRM1-OPRD1 inv, bovine MsrA act, HTR5A ag, HTR5A inv ctr)
NC(CSC(c1ccccc1)(c1ccccc1)c1cccc2ccccc12)C(=O)O (stereo not given)	OPRM1-OPRD1 ag 21.0 (no result: MsrA inhibitor)
Cc1cc(C)c(S(=O)(=O)/N=C2/C=C(SCC(=O)O)C(=O)c3ccccc32)cc1C	bovine MsrA act 9.4 (no result: MsrA inhibitor)
COc1ccc(-c2nn(-c3ccccc3)cc2C#N)cc1	HTR5A ag 13.8
CCOC(=O)[C@@H]1CSCCS(=O)(=O)N1C(=O)[C@H](C)NC(=O)OC(C)(C)C	none (no result: OPRM1-OPRD1 ag, OPRM1-OPRD1 inv, bovine MsrA act, HTR5A ag, HTR5A inv ctr)
CC(C)(C)c1ccc(Oc2ccc(NC(=O)c3cccs3)cn2)cc1	HTR5A ag 13.1
CCOc1cc(N2CCOCC2)c(OCC)cc1NC(=O)Cn1nc(C)c([N+](=O)[O-])c1C	none
COc1ccc(N2C(=O)c3n[nH]c(C(C)C)c3C2c2ccccc2)cc1 (stereo not given)	none (no result: OPRM1-OPRD1 ag, OPRM1-OPRD1 inv, bovine MsrA act, HTR5A ag, HTR5A inv ctr)
COc1ccc(CC2(CO)CCN(CC3=Cc4cc(Cl)ccc4OC3)CC2)cc1	none
CC(C)(C)c1nn(-c2ccccc2)c2[nH]c(=O)c(CNCc3ccc4c(c3)OCO4)cc12	HTR5A ag 11.6
C[C@@H]1CN([C@@H](C)CO)C(=O)CCCn2cc(nn2)CO[C@H]1CN(C)C(=O)Nc1ccc(C(C)(C)C)cc1	none (no result: OPRM1-OPRD1 ag, OPRM1-OPRD1 inv, bovine MsrA act, HTR5A ag, HTR5A inv ctr)
Fc1ccc(CN2CCN(c3ncc(Cc4ccccc4)cn3)CC2)c(Cl)c1	none (no result: OPRM1-OPRD1 ag, OPRM1-OPRD1 inv, bovine MsrA act, HTR5A ag, HTR5A inv ctr)
CCn1cc(/C=C(\NC(=O)c2ccc(OC)c(OC)c2)C(=O)NCCN2CCOCC2)c2ccccc21	none
NC(=O)c1ncn([C@@H]2O[C@H](C(=O)N[C@H](Cc3c[nH]c4ccccc34)C(=O)N3CCN(C(=O)N4CCCCC4)CC3)[C@@H](O)[C@H]2O)n1	none (no result: OPRM1-OPRD1 ag, OPRM1-OPRD1 inv, bovine MsrA act, HTR5A ag, HTR5A inv ctr)
Cc1ccc(-c2nn(-c3ccccc3)cc2C=C2C(=O)CC(C)(C)CC2=O)cc1	none
CCCS(=O)(=O)N1CCCC(C(=O)NCCCN2CCN(c3ccc(F)cc3)CC2)C1 (stereo not given)	HTR5A ag 10.8
COc1cc2c(cc1NC(=O)C(C)N1CCN(S(=O)(=O)c3ccc(C)c(C)c3)CC1)oc1ccccc12 (stereo not given)	none
C[C@]12Cc3ccccc3C1CC1=N[C@@H](c3ccc(C(F)(F)F)cc3)O[C@@]13C[C@@H]2C(=O)N3C1CCN(Cc2ccccc2)CC1 (stereo not given in full)	none (no result: OPRM1-OPRD1 ag, OPRM1-OPRD1 inv, bovine MsrA act, HTR5A ag, HTR5A inv ctr)
Cc1cc2ccccc2n1CCNC(=O)COc1ccccc1	OPRM1-OPRD1 ag 31.0
O=S(=O)(c1ccc2nc(-c3ccccc3)[nH]c2c1)N1CCN(c2ccc(Cl)cc2)CC1	HTR5A ag 10.4
CCN1C(N(C)CCc2c[nH]c3ccccc23)=N[C@@H](c2cccc(C(F)(F)F)c2)C(C(=O)OC)=C1C	HTR5A ag 22.3 (no result: MsrA inhibitor)
Cc1ccc(N=C2C(=O)Nc3ccc(C)c(Br)c32)cc1	OPRM1-OPRD1 inv 67.1 (no result: MsrA inhibitor)
CC(C)[C@H](NC(=O)OCc1ccccc1)C(=O)NCc1ccccc1	HTR5A ag 12.0
O=C(/C=C/c1ccc2c(c1)OCO2)N1CCN(c2n[nH]c(=O)[nH]c2=O)CC1	MsrA inhibitor 4.6
Cc1ccc(-c2nnn(CC(=O)N(CC3CCCO3)C(C(=O)NC3CCCC3)c3ccc(O)cc3)n2)o1 (stereo not given)	HTR5A ag 9.4
O=C(N/N=C/C=C/c1ccccc1)c1cccc(Br)c1	none
COc1cccc(-c2nc(CS(=O)(=O)CC(=O)Nc3ccccc3C)c(C)o2)c1	none
CC(C)C[C@@H]1COc2cc(NCCCN3CCOCC3)ccc2S(=O)(=O)N1	none (no result: OPRM1-OPRD1 ag, OPRM1-OPRD1 inv, bovine MsrA act, HTR5A ag, HTR5A inv ctr)
COC(=O)c1cc2c(c3c4cc(OC)ccc4n(S(=O)(=O)c4ccc(OC)cc4)c13)C(=O)N(C1CCCCC1)C2	none (no result: OPRM1-OPRD1 ag, OPRM1-OPRD1 inv, bovine MsrA act, HTR5A ag, HTR5A inv ctr)
CC(C)(C)C1=CC(=O)C(=O)C(C(C)(C)C)=C1	OPRM1-OPRD1 ag 36.3 (no result: MsrA inhibitor)
NS(=O)(=O)c1ccc(NC2=CC(=O)C(=O)c3ccccc32)cc1	HTR5A ag 9.6
CCOc1ccc(C(=O)Nc2cccc([N+](=O)[O-])c2)cc1Br	HTR5A ag 9.2
COc1cc(C)ccc1OCCOCCOc1cccc2ccc(C)nc12	HTR5A ag 8.7
